Laboratory results from PubChem BioAssay (Tox21).
Where “and” joins values, the source holds several entries; their conditions need not be identical. Identical values can stand only once. Inconclusive results are not listed. Entries that show only a call come without a potency. Some compounds were tested as several samples or in several runs, with calls that do not always agree. Calls of active or inactive are those of the source. Unless noted, calls follow the shape of the full dose curve.

Columns and labels:
[1] = Nuclear factor erythroid 2-related factor 2/antioxidant responsive element (Nrf2/ARE) small molecule agonists: qHTS cell viability counter screen in human keratinocytes (AID 1919968; active = well fitted curve in the direction sought with a large enough effect in the repeat runs; an effect the other way counts as inactive or inconclusive; also: nearly all actives have a fitted effect of over 55% in size)
Procedure, shortened: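 KeratinoSens HaCaT cells, 1,500/well, preincubated 5 h, then exposed to compounds in DMSO for 23 h at 37 C/5% CO2. Viability read as CellTiter-Fluor fluorescence after 1 h, in the same wells as the ARE-luciferase read.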

[2] = molecular target: Gonadotropin-releasing hormone receptor (Homo sapiens) (UniProt P30968); test: Human gonadotropin-releasing hormone receptor (GnRHR) small molecule agonists, calcium flux assay in GnRHR-HEK293 cells (AID 1920063); also: nearly all actives have a fitted effect of over 35% in size
Sequence of Gonadotropin-releasing hormone receptor (Homo sapiens) (P30968 whole entry, looked up): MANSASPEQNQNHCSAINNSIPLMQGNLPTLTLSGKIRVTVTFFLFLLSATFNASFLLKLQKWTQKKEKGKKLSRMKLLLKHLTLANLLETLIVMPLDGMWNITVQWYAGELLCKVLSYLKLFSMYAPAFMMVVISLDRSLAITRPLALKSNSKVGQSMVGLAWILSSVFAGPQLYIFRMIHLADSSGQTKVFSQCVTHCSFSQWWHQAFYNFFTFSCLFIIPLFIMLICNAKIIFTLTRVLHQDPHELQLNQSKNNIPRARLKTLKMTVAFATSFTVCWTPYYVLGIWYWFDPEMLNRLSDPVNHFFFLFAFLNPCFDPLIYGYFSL
Procedure, shortened: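 HEK293 cells stably expressing human GnRHR were dye-loaded for 1 h at 37 C. Compound was added in agonist mode and fluorescence (Ex/Em 480/540) recorded kinetically for 3 min. Fifteen concentrations, triplicates.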

[3] = molecular target: KiSS-1 receptor (Homo sapiens) (UniProt Q969F8); test: Human kisspeptin (KISS1R) small molecule agonists, calcium flux assay in KISS1R-HEK293 cells (AID 1920064; active = well fitted curve in the direction sought with a large enough effect in the repeat runs; an effect the other way counts as inactive or inconclusive)
Sequence of KiSS-1 receptor (Homo sapiens) (Q969F8 whole entry, looked up): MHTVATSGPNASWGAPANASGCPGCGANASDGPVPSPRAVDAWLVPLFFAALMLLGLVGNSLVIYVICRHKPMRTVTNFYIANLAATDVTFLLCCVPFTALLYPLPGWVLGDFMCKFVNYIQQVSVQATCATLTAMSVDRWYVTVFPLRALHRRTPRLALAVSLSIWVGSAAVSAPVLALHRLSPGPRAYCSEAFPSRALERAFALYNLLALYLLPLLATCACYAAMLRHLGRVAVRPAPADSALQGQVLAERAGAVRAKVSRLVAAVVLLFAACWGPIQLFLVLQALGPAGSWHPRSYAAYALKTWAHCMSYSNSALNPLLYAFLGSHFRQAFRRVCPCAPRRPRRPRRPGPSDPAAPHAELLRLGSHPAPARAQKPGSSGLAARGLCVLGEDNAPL
Procedure, shortened: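 HEK293 cells stably expressing human KISS1R were loaded with calcium dye for 1 h at 37 C, then given compound; fluorescence (Ex/Em 480/540) was read kinetically for 3 min. Fifteen concentrations, triplicate.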

[4] = G protein-coupled receptor (GPCR) small molecule agonists, calcium flux assay: HEK293 wild type cell line counter screen (AID 1920065)
Procedure, shortened: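 Wild-type HEK293 cells plated 18 h, loaded with calcium dye 1 h at 37 C, then compounds added in agonist mode (ATP as positive control). Kinetic fluorescence Ex/Em 480/540 recorded 3 min at 1 sec intervals; 15 concentrations, triplicate.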

[5] = p53 small molecule agonists, cell-based qHTS assay with human liver microsomes (AID 1963577); also: potency is read from the fitted curve at half-maximal effect
Procedure, shortened: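 p53RE-bla cells, 4,000/well, compound added after 5 h, with human liver microsomes 0.5 mg/mL and NADPH 0.5 mg/mL final; 16 h at 37 C, then LiveBLAzer 2 h RT, fluorescence.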

[6] = p53 small molecule agonists, cell-based qHTS assay with rat liver microsomes (AID 1963578)
Procedure, shortened: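 p53RE-bla cells, 4,000/well, pre-incubated 5 h, then given compounds plus rat liver microsomes (0.5 mg/mL final) and NADPH (0.5 mg/mL final). Incubation 16 h at 37 C; beta-lactamase reporter read by LiveBLAzer fluorescence after 2 h at room temperature.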

[7] = p53 small molecule agonists, cell-based qHTS assay with human liver microsomes: qHTS cell viability counter screen (AID 1963579); also: nearly all actives have a fitted effect of over 45% in size
Procedure, shortened: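 p53RE-bla cells, 4,000/well, dosed 5 hours after plating, with human liver microsomes (0.5 mg/mL final) plus NADPH (0.5 mg/mL final), 16 hours at 37 C. Viability read as CellTiter-Glo luminescence after 30 min at room temperature.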

[8] = p53 small molecule agonists, cell-based qHTS assay with rat liver microsomes: qHTS cell viability counter screen (AID 1963580); also: nearly all actives have a fitted effect of over 45% in size
Procedure, shortened: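 In HCT-116 cells carrying a p53 response element-bla reporter, compounds were metabolically activated in situ by rat liver microsomes with NADPH over 16 h. Cell ATP content then served as the cytotoxicity measure.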

[9] = p53 small molecule agonists, cell-based qHTS assay (AID 1963582; active = well fitted activation curve with a large enough effect in the signal ratio in the repeat runs, not every such curve was filed as active; the % refers to the signal ratio)
Procedure, shortened: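 p53RE-bla reporter cells, compounds added in DMSO after 5 h plating, incubated 16 h at 37 C. Beta-lactamase read via 2 h room-temperature LiveBLAzer B/G FRET substrate, fluorescence intensity.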

[10] = molecular target: 5-hydroxytryptamine receptor 2A (Homo sapiens) (UniProt P28223); test: 5-hydroxytryptamine receptor 2A (HTR2A) small molecule antagonists, cell-based qHTS assay (AID 1963586); also: nearly all actives have a fitted effect of over 45% in size; also: potency is read from the fitted curve at half-maximal effect
Sequence of 5-hydroxytryptamine receptor 2A (Homo sapiens) (P28223 whole entry, looked up): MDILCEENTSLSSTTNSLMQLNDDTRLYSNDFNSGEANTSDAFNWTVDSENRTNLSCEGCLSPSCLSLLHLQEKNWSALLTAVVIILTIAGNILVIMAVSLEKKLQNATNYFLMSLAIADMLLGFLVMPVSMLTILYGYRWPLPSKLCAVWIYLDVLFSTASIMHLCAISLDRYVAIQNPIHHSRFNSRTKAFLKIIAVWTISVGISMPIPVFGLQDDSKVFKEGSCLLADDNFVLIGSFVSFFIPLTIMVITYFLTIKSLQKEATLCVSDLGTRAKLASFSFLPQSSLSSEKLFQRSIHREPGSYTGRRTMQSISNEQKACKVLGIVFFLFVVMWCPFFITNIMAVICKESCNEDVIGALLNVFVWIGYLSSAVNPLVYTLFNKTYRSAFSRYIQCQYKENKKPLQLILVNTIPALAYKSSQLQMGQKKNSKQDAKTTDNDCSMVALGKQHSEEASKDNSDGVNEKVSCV
Procedure, shortened: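 Antagonist-mode intracellular calcium assay: DOI (4 nM) added after 5 min compound pre-incubation at room temperature to dye-loaded HTR2A-CHO cells. Fluorescence followed for 3 min, sampled every second.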

[11] = molecular target: 5-hydroxytryptamine receptor 2A (Homo sapiens) (UniProt P28223); test: 5-hydroxytryptamine receptor 2A (HTR2A) small molecule agonists, cell-based qHTS assay (AID 1963587); also: nearly all actives have a fitted effect of over 30% in size; also: potency is read from the fitted curve at half-maximal effect
Procedure, shortened: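 HTR2A-CHO cells, plated 18 h at 37 C/5% CO2, dye-loaded 1 h at 37 C; compounds in DMSO added by pin tool (agonist mode). Intracellular calcium flux read as kinetic fluorescence on FDSS over 2 min at 1 s intervals.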

[12] = molecular target: Muscarinic acetylcholine receptor M1 (Homo sapiens) (UniProt P11229); test: Cholinergic receptor muscarinic 1 (CHRM1) small molecule antagonists, cell-based qHTS assay (AID 1963588); also: nearly all actives have a fitted effect of over 40% in size; also: potency is read from the fitted curve at half-maximal effect
Sequence of Muscarinic acetylcholine receptor M1 (Homo sapiens) (P11229 whole entry, looked up): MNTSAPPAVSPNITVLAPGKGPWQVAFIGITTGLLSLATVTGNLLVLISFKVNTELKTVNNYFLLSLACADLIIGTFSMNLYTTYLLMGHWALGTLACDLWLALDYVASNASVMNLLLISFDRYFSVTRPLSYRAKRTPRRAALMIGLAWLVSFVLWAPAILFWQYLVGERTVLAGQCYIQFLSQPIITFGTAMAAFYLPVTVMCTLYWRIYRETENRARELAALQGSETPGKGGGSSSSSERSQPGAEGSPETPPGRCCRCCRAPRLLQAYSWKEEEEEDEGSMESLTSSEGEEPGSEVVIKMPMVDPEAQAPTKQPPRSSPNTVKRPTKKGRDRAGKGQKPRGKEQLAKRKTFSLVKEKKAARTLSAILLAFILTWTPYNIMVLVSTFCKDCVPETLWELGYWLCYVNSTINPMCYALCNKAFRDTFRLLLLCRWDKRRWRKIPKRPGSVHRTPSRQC
Procedure, shortened: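 CHRM1-CHO calcium-flux assay, antagonist mode. Cells were seeded 18 h, dye-loaded 1 h at 37 C and given compound for 5 min at RT, then acetylcholine was added at 50nM. FDSS fluorescence was read 3 min; 15 concentrations, three runs.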

[13] = molecular target: Muscarinic acetylcholine receptor M1 (Homo sapiens) (UniProt P11229); test: Cholinergic receptor muscarinic 1 (CHRM1) small molecule agonists, cell-based qHTS assay (AID 1963589); also: nearly all actives have a fitted effect of over 35% in size
Procedure, shortened: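 CHO cells stably expressing human CHRM1 were loaded with calcium dye for 1 h at 37 C, then compound was added in agonist mode. Intracellular calcium fluorescence was followed kinetically at 1 s intervals. Fifteen concentrations were tested in three independent runs.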

[14] = cAMP Responsive Elements (CRE) small molecule agonists, cell-based qHTS assay (AID 1963590)
Procedure, shortened: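 CRE-bla HEK 293T cells, 2,000/well in DMEM with 10% dialyzed FBS and 25 mM HEPES, pre-incubated 18 h at 37 C, then exposed to compound 3 h at 37 C. Beta-lactamase reporter read with LiveBLAzer B/G FRET substrate after 2 h at room temperature.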

[15] = cAMP Responsive Elements (CRE) small molecule antagonists, cell-based qHTS assay (AID 1963591; active = well fitted inhibition curve with a large enough effect in the signal ratio in the repeat runs, not every such curve was filed as active; the % refers to the signal ratio)
Procedure, shortened: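 CRE-bla HEK293T cells plated 18 h, then given compound plus NKH477 at 0.25 uM final for 3 h at 37C. Beta-lactamase reporter read with LiveBLAzer B/G FRET substrate after 2 h at room temperature.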

[16] = molecular target: Beta-2 adrenergic receptor (Homo sapiens) (UniProt P07550); test: Adrenergic beta2 receptor (ADRB2) small molecule antagonists, cell-based qHTS assay (AID 1963592); also: series mostly up to about 92 µM; nearly all actives have a fitted effect of over 50% in size
Sequence of Beta-2 adrenergic receptor (Homo sapiens) (P07550 whole entry, looked up): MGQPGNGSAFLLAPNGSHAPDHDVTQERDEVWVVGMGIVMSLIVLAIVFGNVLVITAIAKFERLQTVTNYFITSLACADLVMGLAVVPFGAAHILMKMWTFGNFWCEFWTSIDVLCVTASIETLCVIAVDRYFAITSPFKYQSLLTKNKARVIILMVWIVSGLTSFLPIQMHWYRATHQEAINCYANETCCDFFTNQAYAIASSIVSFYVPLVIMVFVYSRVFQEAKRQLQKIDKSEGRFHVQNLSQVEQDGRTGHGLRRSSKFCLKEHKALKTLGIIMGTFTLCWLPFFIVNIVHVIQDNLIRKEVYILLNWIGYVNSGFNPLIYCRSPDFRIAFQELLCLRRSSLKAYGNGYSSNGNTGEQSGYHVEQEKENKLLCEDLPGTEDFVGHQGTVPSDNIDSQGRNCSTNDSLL
Procedure, shortened: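 Cells (CHO, stable ADRB2 overexpression) incubated 18-20hr at 37C; compounds added from DMSO; agonist mix (1nM isoproterenol, 100uM IBMX, 25uM Ro-20-1724) added; 0.5hr RT; d2-cAMP and anti-cAMP-cryptate added; 1hr RT; 665/615 nm read.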

[17] = molecular target: D(2) dopamine receptor (Homo sapiens) (UniProt P14416); test: Dopamine D2 receptor (DRD2) small molecule antagonists, cell-based qHTS assay (AID 1963595; active = well fitted inhibition curve with a large enough effect in the signal ratio in the repeat runs, with a control signal flat; the % refers to the signal ratio)
Sequence of D(2) dopamine receptor (Homo sapiens) (P14416 whole entry, looked up): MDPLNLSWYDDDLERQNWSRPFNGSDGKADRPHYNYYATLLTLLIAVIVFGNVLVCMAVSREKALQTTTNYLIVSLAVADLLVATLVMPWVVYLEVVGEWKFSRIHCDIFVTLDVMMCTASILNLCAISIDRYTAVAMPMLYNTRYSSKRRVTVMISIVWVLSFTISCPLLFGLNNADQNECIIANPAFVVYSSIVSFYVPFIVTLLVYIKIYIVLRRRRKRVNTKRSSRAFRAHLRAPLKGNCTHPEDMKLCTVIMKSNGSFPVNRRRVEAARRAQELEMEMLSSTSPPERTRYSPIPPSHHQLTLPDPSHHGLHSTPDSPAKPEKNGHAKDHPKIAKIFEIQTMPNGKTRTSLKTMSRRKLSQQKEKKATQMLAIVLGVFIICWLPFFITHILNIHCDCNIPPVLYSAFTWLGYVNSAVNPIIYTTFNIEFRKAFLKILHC
Procedure, shortened: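 HTRF cAMP read-out at 665 and 620 nm emission (340 nm excitation). Antagonist mode: compounds were tested against 12 nM quinpirole in DRD2-HEK293 cells, with 200 nM NKH477 raising cAMP and 0.1 mM Ro20-1724 blocking its breakdown.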

[18] = p53 small molecule agonists, cell-based qHTS assay: qHTS cell viability counter screen (AID 1963581); also: nearly all actives have a fitted effect of over 45% in size
Procedure, shortened: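 p53RE-bla HCT-116 cells, compounds added 5 h after plating and incubated 16 h at 37 C. Cytotoxicity measured in the same wells as intracellular ATP by CellTiter-Glo luminescence after 30 min at room temperature.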

[19] = molecular target: D(2) dopamine receptor (Homo sapiens) (UniProt P14416); test: Dopamine D2 receptor (DRD2) small molecule agonists, cell-based qHTS assay (AID 1963594); also: nearly all actives have a fitted effect of over 35% in size
Procedure, shortened: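 HEK293 cells stably expressing DRD2 were cultured 24 h at 37 C, then given Ro20-1724 (0.1 mM final) and compounds for 10 min at room temperature. NKH477 (200nM) was then added for 30 min. cAMP was read by HTRF.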

[20] = molecular target: Beta-2 adrenergic receptor (Homo sapiens) (UniProt P07550); test: Adrenergic beta2 receptor (ADRB2) small molecule agonists, cell-based qHTS assay (AID 1963593);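 also: CHO cells stably overexpressing human ADRB2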
Procedure, shortened: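 CHO cells stably over-expressing ADRB2 were plated overnight at 37C, then dosed with compounds plus a stimulation mix containing 100uM IBMX and 25uM Ro-20-1724 for 0.5hr at room temperature. cAMP was measured by HTRF competition, 1hr.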

| Compound | Potency [1] | Potency [2] | Potency [3] | Potency [4] | Potency [5] | Potency [6] | Potency [7] | Potency [8] | Potency [9] | Potency [10] | Potency [11] | Potency [12] | Potency [13] | Potency [14] | Potency [15] | Potency [16] | Potency [17] | Potency [18] | Potency [19] | Potency [20] |
| --- | --- | --- | --- | --- | --- | --- | --- | --- | --- | --- | --- | --- | --- | --- | --- | --- | --- | --- | --- | --- |
| CC(C)c1ccc(NC(=O)N(C)C)cc1 | inactive | inactive | inactive | inactive | inactive | inactive | inactive | inactive | inactive | inactive | inactive | inactive | inactive | inactive | inactive | inactive | inactive | – | – | – |
| C=CCBr | inactive | inactive | inactive | inactive | inactive | inactive | – | inactive | – | inactive | inactive | inactive | inactive | inactive | inactive | inactive | inactive | inactive | inactive | – |
| CC(C)Nc1nc(Cl)nc(NC(C)C)n1 | inactive | inactive | inactive | inactive | inactive | inactive | inactive | inactive | inactive | inactive | inactive | inactive | inactive | inactive | inactive | inactive | inactive | – | inactive | inactive |
| CCOP(=O)(OCC)Oc1ccc([N+](=O)[O-])cc1 | inactive | inactive | inactive | inactive | 654 nM (active) and 513 nM (active) | – | – | inactive | inactive | inactive | inactive | inactive | inactive | inactive | – | inactive | inactive | inactive | inactive | – |
| CN(C)CCc1c[nH]c2cccc(OP(=O)(O)O)c12 | inactive | inactive | inactive | inactive | inactive | inactive | inactive | – | inactive | 73.5 nM (active) | 85.5 nM (active) | inactive | inactive | inactive | inactive | inactive | inactive | inactive | inactive | inactive |
| CC(Cl)CCl (stereo not given) | inactive | inactive | inactive | inactive | inactive | inactive | inactive | – | inactive | inactive | inactive | inactive | – | – | inactive | inactive | inactive | inactive | inactive | – |
| O=C(O)Cc1ccccc1 | inactive | inactive | inactive | inactive | – | – | inactive | inactive | – | inactive | inactive | 266 nM (active) and inactive | inactive | inactive | inactive | inactive | inactive | inactive | inactive | – |
